# High-throughput results as filed in PubChem.
# Rows were chosen to be rich in hits. Some 0.87% of all compounds tested hit in one or more screens of this group.
# USP1-UAF1 inh: blocks the human USP1/UAF1 deubiquitinase complex; Potency, µM (highest dose often 57.1 µM), inactives show at the top dose activity change, negative = inhibition, hits mostly inhibitors; AID 743255; actives 0.23% (n = 390,000); recombinant USP1/UAF1, Ub-Rhodamine cleavage fluorescence; O94782; note: potency is the fitted concentration of half-maximal effect; % is set by controls: 0 for no effect and ±100 for the full control effect; nearly all actives have a fitted effect of over 60% in size
#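 USP1/UAF1 complex at 1 nM was preincubated with compound for 15 min at room temperature, then Ub-Rho substrate (150nM final) was added. Fluorescence (480/540 nm) was read kinetically, 6 reads every 60 seconds.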
# EPAC1 ag: agonists of human EPAC1; O95398; EPAC1 agonist qHTS, biochemical assay; response scale: 100% = response to 6.5 mM cAMP; Potency, µM (top dose mostly 154 µM), for the others: at the top dose activation, usual class: activators; actives 0.073% (n = 360,000); note: potency is the fitted concentration of half-maximal effect; nearly all actives have a fitted effect of over 60% in size
#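 Fluorescent GDP-exchange assay: 100 nM EPAC1 with 250 nM Rap1B preloaded with BODIPY-GDP and 50 uM GDP; compounds tested as concentration series, 5 min at room temperature, then read every 5 min for 30 min (ex 480/em 540 nm); normalized to 6.5 mM cAMP.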
# EPAC1 antagonist: EPAC1 (human) antagonism. Potency, µM (doses to about 115 µM), for the others: at the highest dose activity change, negative = inhibition, hits mostly inhibitors. AID 720709. EPAC1 GEF assay, Rap1b-BODIPY-GDP exchange fluorescence. actives 0.14% (n = 360,000);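 note: potency is the fitted concentration of half-maximal effect; plate controls were vehicle for no effect and positive control for full effect; nearly all actives have a fitted effect of over 50% in size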
# EPAC2 antag: EPAC2 (human) antagonism | EPAC2 GEF exchange of Rap1B-BODIPY-GDP, fluorescence | Potency, µM (highest dose often 114 µM), for inactives: top-dose activity, negative = inhibition, usual class: inhibitors | actives 0.18% (n = 360,000) | Q8WZA2; note: potency is the fitted concentration of half-maximal effect; % is set by controls: 0 for no effect and ±100 for the full control effect; nearly all actives have a fitted effect of over 45% in size
# EPAC2 ag: activates human EPAC2 exchange factor; actives 0.079% (n = 360,000); EPAC2 activation, biochemical qHTS; response scale: 100% = 6.5 mM cAMP response; AID 720711; Q8WZA2; Potency, µM (highest dose often 154 µM), for the others: at the highest dose activation, most hits filed as activators; note: potency is the fitted concentration of half-maximal effect; nearly all actives have a fitted effect of over 50% in size
#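 Fluorescence exchange assay: 100 nM EPAC2 with 250 nM RAP1B-BODIPY-GDP and 50 uM GDP; compounds tested as a concentration-titration series (qHTS). Loss of Rap1-bound BODIPY-GDP fluorescence read at 480/540 nm; data normalized to 6.5 mM cAMP.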
# Coupling enz: inhibits coupling enzyme system, counter-screen for aldolase hits; actives 0.67% (n = 290,000); coupling enzyme system counterscreen, AmpLite Red fluorescence; activity change, negative = inhibition, % at 58.2 µM, hits read low; AID 2472; in the data active = activity change below about -30%; note: % is set by controls: 0 for no effect and ±100 for the full control effect
#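 Coupling enzymes only (glyceraldehyde-3-phosphate) + compound, at 57.5 uM final, 10 min RT; add substrate/coupling/AmpLite Red mix, 20 min RT; fluorescence ex 525/em 598 nm. Actives flag coupling-system interference.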
# * hit, by the source's call; ? = inconclusive; · = no result shown; ! = not active in a repeat; [ ] = dose if it differs, or a comment. Unless noted, calls come from the whole dose curve; as a rule, active = well fitted curve in the direction sought with a large enough effect; inconclusive = small, poorly fitted or top-dose-only effect, or another doubt; inactive = no such curve, though single readings can be large; an effect the other way counts as inactive or inconclusive.
SMILES,USP1-UAF1 inh,EPAC1 ag,EPAC1 antagonist,EPAC2 antag,EPAC2 ag,Coupling enz
CCn1ncc([N+](=O)[O-])c1C(=O)N1CCCC1,-4%,1%,-1%,-18%,3%,5
O=C(O)c1ccc(NC2=C(N3CCOCC3)C(=O)c3ccccc3C2=O)cc1,28µM*,-7%,-20%,1%,-12%,-28
COc1ccc(N=Cc2c(O)cc(C)oc2=O)cc1,-15%,-1%,-16%,8%,0%,2
COc1cc(C#Cc2c(-c3cncn3C)n(C)c3ccc(-c4cnc(OC)nc4)cc23)cc(OC)c1,-14%,6%,-6%,-5%,13%,·
Cc1ccc2c(c1)c1c3n2CCN(C(=O)CN2CCN(C)CC2)C3CCC1 (stereo not given),2%,-3%,8%,1%,7%,-2
CN1c2cccc3cccc(c23)N(C)C1c1cccs1,?,9%,0%,6%,13%,-37*
CCN(Cc1ccncc1)Cc1c(O)ccc2cc(Br)ccc12,-24%,9%,-12%,-20%,6%,-54*
CCN(CC)c1ccc(NC(=S)NC(=O)c2ccco2)cc1,-10%,13%,-4%,-10%,2%,1
CN(Cc1cn(C)nc1-c1ccc(Oc2ccccc2)cc1)CC1COCCO1 (stereo not given),-16%,-1%,-2%,1%,8%,2
CC1=C(n2nnc([N+](=O)[O-])n2)C(c2cccnc2)C(C#N)=C(N)O1 (stereo not given),-20%,5%,-1%,11%,1%,-67*
CN(C)c1ccc(CC2C(=O)Nc3ccccc32)cc1 (stereo not given),-20%,-3%,2%,2%,10%,-39*
COc1cc(/C=C2/NC(=O)NC2=O)cc(Br)c1OCc1ccc(C(=O)O)cc1,6%,18%,79µM*,11%,-1%,12
CC(=O)N1N=C(c2ccccc2)OC1c1ccc([N+](=O)[O-])s1 (stereo not given),25µM*,19%,-3%,-2%,6%,-27
O=C(O)CCCNc1cc(N2CCN(C(=O)c3ccco3)CC2)c2noc3c2c1C(=O)c1ccccc1-3,28µM*,?,36%,15%,?,-18
COc1ccc(/C(O)=C/C(=O)C(=O)NNC(=O)c2ccccc2)cc1,-21%,2%,0%,8%,2%,3
O=C1c2cccc3cccc(c23)C(=O)C1(O)O,-26%,-6%,-10%,-2%,-3%,·
C=CCOc1ccc(C2C(C(=O)c3cccs3)=C(O)C(=O)N2c2nnc(C)s2)cc1 (stereo not given),48%,-11%,8%,11%,-72%,·
O=C(Nc1cccc(Cl)c1)OCCOC(=O)Nc1cccc(Cl)c1,-11%,10%,-26%,-6%,11%,·
c1ccc2c(c1)nc(N1CCOCC1)c1c3ccccc3[nH]c21,0%,8%,-3%,2%,5%,-45*
CCOC(=O)Nc1ccc(C)cc1NC(=O)OCC,-14%,-4%,5%,7%,6%,-2
O=S(=O)(Nc1ccc(O)c2ccccc12)c1cccs1,-16%,7%,-12%,-12%,4%,-35*
Cc1cc(C)c(S(=O)(=O)Nc2cc(SCC(=O)O)c(O)c3ccccc23)cc1C,?,29%,?,-5%,-3%,-53*
CCOC(=O)c1c(-c2ccccc2)csc1NC(=O)/C(C#N)=C\c1ccc(O)c(OC)c1,16µM*,-4%,-11%,?,-5%,·
CN=c1scc(C)n1/N=C/c1ccc(O)c(O)c1O,-8%,0%,50µM*,-7%,13%,-59*
CCc1nnc(NS(=O)(=O)c2ccc(NC(=S)NC(=O)/C=C/c3ccc(F)cc3)cc2)s1,-12%,-6%,22µM*,-3%,-1%,0
SMILES,USP1-UAF1 inh,EPAC1 ag,EPAC1 antagonist,EPAC2 antag,EPAC2 ag,Coupling enz
Cn1c(-c2ccccc2)cc(=O)c2ccccc21,-2%,3%,10%,9%,6%,0
COc1ccc(NC(=O)CSc2nc3[nH]ncc3c(=O)[nH]2)cc1OC,-16%,-2%,9%,16%,7%,·
COc1ccc(C2c3c(noc3C)CC(C)(O)C2C(C)=O)cc1 (stereo not given),-3%,7%,0%,3%,0%,7
CCOC(=O)c1c(C)nc2c(c1-c1ccccc1)C(=O)c1ccccc1-2,-6%,19%,-4%,-22%,11%,5
CCOC(=O)C1=C(C)OC2(O)c3ccccc3C(=O)C12O (stereo not given),13µM*,1%,?,-27%,?,-23
Nc1cc(C2CCCC2)nn1-c1ccccc1,-18%,-8%,-11%,4%,-51%[15.6 µM],1
CN(C)c1ccc(C=Nc2ccc(N(C)C)cc2)cc1,?,1%,1%,3%,2%,-29
Cn1cc([C@]2(O)C(=O)Nc3ccc(Br)cc32)c2ccccc21,·,-5%,0%,50µM*,-2%,·
CCOC(=O)c1cc2c(ccn2C)n1CC(=O)N1CCN(c2ccc(F)cc2)CC1,-15%,-11%,2%,4%,-3%,-10
COC(=O)CCC(=O)OC1(C)C(=O)C2=CN(CCCCO)C(c3ccc(OC)cc3)=CC2=C(Br)C1=O (stereo not given),·,·,·,·,·,-47*!
COc1cccc(C2=CC(c3ccc(N(C)C)cc3)n3ncnc3N2)c1 (stereo not given),·,·,·,·,·,-35*
Cc1ccc(NC(=O)Cn2c(=O)c3cccn3c3ccccc32)c(C)c1,-24%,1%,12%,9%,-4%,·
COc1ccc(-c2csc(C3=C(O)CN(Cc4ccc(Cl)cc4)C3=N)n2)cc1OC,-16%,4%,-2%,3%,6%,1
Oc1ccccc1C1Nc2cccc3cccc(c23)N1,-24%,2%,13%,2%,-8%,-34*
COc1ccc(/C=C2\C(=O)NC(=O)c3ccccc32)cc1OC,1.8µM*,2%,?,-11%,11%,·
C=CC(C1=CC(=O)C(OC)=CC1=O)c1ccc(OC)cc1 (stereo not given),·,·,·,·,·,-40*
CCN1CC=C2C(C#N)=C(N)C(C#N)(C#N)C(CCc3ccccc3)C2C1 (stereo not given),22µM*,100µM*,?,45µM*,50µM*,-4
Fc1cccc(F)c1/C=N/NC(=S)Nc1cccnc1,-19%,0%,-15%,10%,5%,1
CC(C)(C)NCC(O)COc1ccccc1C(C)(C)C (stereo not given),4%,1%,6%,4%,6%,-1
